Screen size: about 370,000 compounds; about 3,100 (0.84%) were called active. The list comes from a sample in which actives are over-represented; it also holds similar structures and randomly drawn compounds. Unmarked numbers belong to inactive results. No stated cut-off is given here; in the data, active means inhibition above about 9.5%; inactive means the rest.

The target in the test is 1-phosphatidylinositol 4,5-bisphosphate phosphodiesterase gamma-1 (Homo sapiens) (UniProt P19174). As to the kind of experiment: blockers of human PLCG1 activity – biochemical, fluorescence, purified enzyme, primary screen (AID 720700). To be noted: purified PLC-gamma1, fluorogenic substrate, at 12.2 µM, hits give high values.
1-phosphatidylinositol 4,5-bisphosphate phosphodiesterase gamma-1 (Homo sapiens), sequence (P19174 whole entry, looked up): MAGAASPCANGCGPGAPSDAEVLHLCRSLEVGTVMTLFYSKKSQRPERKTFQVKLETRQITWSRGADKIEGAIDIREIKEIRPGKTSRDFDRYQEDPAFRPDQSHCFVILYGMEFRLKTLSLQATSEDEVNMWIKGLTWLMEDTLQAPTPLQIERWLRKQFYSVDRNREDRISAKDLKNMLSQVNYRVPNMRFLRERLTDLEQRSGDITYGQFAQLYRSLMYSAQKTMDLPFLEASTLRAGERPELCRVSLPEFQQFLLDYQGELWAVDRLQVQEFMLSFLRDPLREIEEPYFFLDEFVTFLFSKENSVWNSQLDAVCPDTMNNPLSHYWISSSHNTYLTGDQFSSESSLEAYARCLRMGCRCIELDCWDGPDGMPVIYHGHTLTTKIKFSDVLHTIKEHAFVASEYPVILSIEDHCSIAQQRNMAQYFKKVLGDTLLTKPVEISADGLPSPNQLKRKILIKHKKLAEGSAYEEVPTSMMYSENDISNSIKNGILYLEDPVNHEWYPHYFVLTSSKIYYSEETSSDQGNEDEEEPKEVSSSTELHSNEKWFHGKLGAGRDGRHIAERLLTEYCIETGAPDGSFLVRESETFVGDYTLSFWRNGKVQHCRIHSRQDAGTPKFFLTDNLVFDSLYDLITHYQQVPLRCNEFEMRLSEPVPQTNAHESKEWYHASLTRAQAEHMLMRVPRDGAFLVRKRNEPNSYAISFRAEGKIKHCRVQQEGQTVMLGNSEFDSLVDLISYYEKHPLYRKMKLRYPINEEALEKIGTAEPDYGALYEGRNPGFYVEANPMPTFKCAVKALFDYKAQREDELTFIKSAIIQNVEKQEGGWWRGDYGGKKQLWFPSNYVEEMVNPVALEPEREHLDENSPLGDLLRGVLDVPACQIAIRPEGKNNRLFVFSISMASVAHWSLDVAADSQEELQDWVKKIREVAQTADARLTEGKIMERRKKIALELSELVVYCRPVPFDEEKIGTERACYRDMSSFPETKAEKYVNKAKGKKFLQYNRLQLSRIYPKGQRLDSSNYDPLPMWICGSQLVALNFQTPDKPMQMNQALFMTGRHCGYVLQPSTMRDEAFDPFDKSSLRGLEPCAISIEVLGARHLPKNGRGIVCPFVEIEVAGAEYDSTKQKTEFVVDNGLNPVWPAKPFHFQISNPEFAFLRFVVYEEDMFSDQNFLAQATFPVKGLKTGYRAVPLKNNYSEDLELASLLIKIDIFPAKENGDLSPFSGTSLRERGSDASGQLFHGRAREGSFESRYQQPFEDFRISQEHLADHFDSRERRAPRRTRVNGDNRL
In general, inhibition refers to the change of the read-out against control, counted positive when it falls. As to `O=C1c2ccccc2S(=O)(=O)N1Cc1c(F)cccc1Cl`, the inhibition was -1.51%.
Take `Cc1cc(C)nc(NC(=S)N2CCN(c3ccc(C(F)(F)F)cn3)CC2)c1`: the inhibition is 0.58%.
The result for `Cc1ccc(OCCNC(=O)CN2C(=O)NC3(CCCC3)C2=O)cc1` reads 0.18%; that for `CC(C)(C)OC(=O)NCc1cc(F)ccc1/C=C/S(=O)(=O)NCCc1ccccc1`, 2.46%.
The result for `CCCCn1c(SCC(=O)N2CCCC2=O)nc2cc(S(N)(=O)=O)ccc21` reads 9.56% (active).
The result for `Cc1cc(C)cc(N(CC(=O)NCCSCc2ccco2)S(C)(=O)=O)c1` reads 2.48%.
Consider `COc1ccccc1C(=O)N/C(=C/c1ccc2c(c1)OCO2)C(=O)Nc1cccc(C(=O)O)c1`, for which the inhibition is -3.19%.
The result for `O=C(/C=C/c1c(F)cccc1Cl)Nc1nn[nH]n1` reads 12.5% (active).
The result for `COC(=O)[C@]1(C#N)CC(=O)N(CC2CCCCC2)[C@@H]1c1ccccc1` reads 8.67%.
The result for `CCC(=O)Nc1nc(OC)cc(OC)n1` reads 2.37%; that for `CC(=O)N1CCN(CC(c2ccccc2)c2ccccc2)CC1`, -0.45%.
`Cc1cccc(NC(=O)c2ccc3c(=O)n(CC4CCCO4)c(=S)[nH]c3c2)c1` (stereo not drawn): the inhibition is 10.2% (active).
The result for `Cc1nc(-c2ccc(F)cc2)c(CC(=O)Nc2cc(S(=O)(=O)N3CCCCC3)ccc2C)s1` reads 0.89%.
The result for `O=C(NC1CCCCN(Cc2ccc(Cl)cc2)C1=O)c1ccc(Br)cc1` (stereo not drawn) reads 3.44%; that for `Cc1cc(C)c(NC(=O)CN2CCCCCC2)c(C)c1`, 4.73%; that for `O=c1c2ccccc2c(-c2ccccc2)nn1-c1ccccn1`, 2.78%.
The result for `O=C(NCCCN1CCCCC1)C1CC(=O)N(CCc2ccccc2)C1` (stereo not drawn) reads 10% (active); that for `O=C(CSc1ncn[nH]1)Nc1nsc(-c2ccccc2)n1`, -3.65%; that for `COC(=O)c1cccc(Cn2ccc3ccc(-c4ccc5ccn(C(=O)c6ccccc6C)c5c4)cc32)c1`, -16.3%.
As to `CC(C)(C)NC(=O)C(c1cccnc1)N(C(=O)c1cnco1)c1ccc(C(C)(C)C)cc1` (stereo not drawn), the inhibition was 0.93%.
The result for `O=C(NCCCc1ccccc1)[C@H](Cc1ccccc1)NC1(C(=O)NCCc2c[nH]c3ccccc23)CCC1` reads -0.08%; that for `O=C(Nc1cccc(Cl)c1)OC1CC2CC1[C@H]1CCCCN1[C@H]2Cc1ccccc1` (stereo partly drawn), -19.3%; that for `CN(CCO)Cc1csc2ccc(Br)cc12`, 1.91%.
The result for `O=C1/C(=C\c2ccsc2)NC(=S)N1c1ccccc1` reads 9.99% (active); that for `Cc1ccc(CCN2CC(C(=O)NCCc3ccccc3)CC2=O)cc1` (stereo not drawn), 7.32%.
The result for `COc1ccc(CN2C(=O)N3Cc4cc(OC)ccc4C3CS2(=O)=O)cc1` (stereo not drawn) reads 0.38%.
Turning to `CN(C)Cc1cn(-c2ccc(-c3noc4c3C(=O)N(CC(=O)N3CCOCC3)CC4)cc2)nn1`, the inhibition is -16.7%.
The result for `COC(=O)C1=CN(c2ccc(F)c(F)c2)C=C(C(=O)OC)C1c1ccc([N+](=O)[O-])cc1` reads 1.3%; that for `C=CCN(C)CC#Cc1ccccc1`, 1.26%; that for `CCc1c(C)nc(N2CCN(Cc3ccccc3)CC2)[nH]c1=O`, -1.09%.
The result for `O=c1c2ccccc2c(-c2ccccc2)nn1Cc1ccccc1` reads 12.3% (active); that for `Cc1c(C(C)c2ccccc2O)[nH]c2ccccc12` (stereo not drawn), -4.04%; that for `CN(C)/C=C(/C(=O)c1ccccc1Cl)S(C)(=O)=O`, -0.96%.
The result for `O=C(Nc1ccc(C(F)(F)F)cc1)c1cccc(-n2cnnn2)c1` reads -2.72%; that for `COc1ccc(/C=C2\N=C3CCCN3C2=O)cc1`, 10.5% (active); that for `Cc1[nH]c(C)c(S(=O)(=O)N2CCN(c3cccc(C(F)(F)F)c3)CC2)c1C(=O)N1CCCC1`, 0.67%.
As to `COc1ccc(-c2ccc(CNCCCN3CCOCC3)o2)cc1Cl`, the inhibition was 1.38%.
On to `CCOC(=O)[C@]12CCCCC/C=C\1N(Cc1ccc(OC)cc1)C(=O)[C@H]2CC(=O)NCCCN1CCCC1=O`, for which the inhibition was 1.96%.
The result for `CN(CC(=O)NC1CCN(Cc2ccccc2)CC1)S(=O)(=O)c1ccc(Cl)s1` reads 6.37%; that for `COC(=O)[C@]12C[C@H](CC(=O)NCc3cccc4ccccc34)C(=O)N(CCc3ccc(OC)c(OC)c3)C1=C[C@H](C1CCCC1)O[C@@H]2C`, 4.89%; that for `Cc1ccc(C23CC4CC(CC(C(=O)NCC(=O)O)(C4)C2)C3)cc1`, 9.87% (active).
The result for `Cc1ccc(C(=O)C(=S)N2CCOCC2)cc1` reads 0.9%; that for `CN(C(N)=NC(=O)/C=C/c1ccccc1)C(C#Cc1ccccc1)Cc1ccccc1` (stereo not drawn), -3.61%; that for `O=C(NC1CCC1)c1ccc(C#Cc2cccc(F)c2)c[n+]1[O-]`, -0.74%.
For the molecule `COCCCNC(=O)C1CC(=O)N(CCc2ccccc2)C1` (stereo not drawn), the inhibition is 7.12%.
The result for `NC1=NN(c2cccc(C(=O)O)c2)C(=O)C1` reads 18.9% (active).
Turning to `COc1ccccc1CCNC(=O)CN1C(=O)NC2(CCCC2)C1=O`, the inhibition was 10.4% (active).
Consider `CCOC(=O)N1CCC(NC(=O)Cc2cn(C)c3ccccc23)CC1`, for which the inhibition is 2.53%.
The result for `Cc1ccc(C(c2nnnn2CS(=O)(=O)c2ccc(C)cc2)N2CCC(C)CC2)cc1` (stereo not drawn) reads 0.22%; that for `COCc1cc(C(C)=O)ccc1OC`, 12.2% (active).
The result for `CN(CCc1ccccc1)C(=O)Cn1nc(-c2ccccc2)ccc1=O` reads 1.49%; that for `COc1ccc(-c2ccc(CN3C(CC(C)C)C(=O)N(Cc4cn(CC5CCCCC5)nn4)CCS3(=O)=O)cc2)cn1` (stereo not drawn), -1.63%.
The result for `CN(C)S(=O)(=O)c1cccc(NC(=O)COc2ccc3ccccc3c2)c1` reads 2.81%.

These data come from PubChem BioAssay AID720700 (The Scripps Research Institute Molecular Screening Center, 2013).
